About 7,900 targets were measured; listed, in parts, are those with a hit and a random draw of the rest. About 0.6% of all pairs of compound and target were hits.
How the values were obtained:
Assay in all cases: log2 fold change, soluble protein after heating vs DMSO (PISA); higher = thermal stabilisation; K562 cells, 10 uM, 30 min; active = over 0.2 and 3.5 SD of the protein, either way, in both replicates (recomputed)
[1] = compound: C[C@@H]1COCCN1C2=NC(=NC(=C2)C3(CC3)S(=O)(=O)C)C4=C5C=CNC5=CC=C4
Procedure, shortened: (§1)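 Aliquots of K562 cells (2×10^6 cells/mL) treated with 10 μM compound for 30 min were heated for 3 min over 48°C-58°C. After pooling and extraction in PBS with 0.5% NP-40 at 4°C, soluble protein from a 21,000xg, 90 min spin was quantified by TMTpro 16plex LC-MS/MS with channel sums equalised. Thermal stability is expressed against control samples, from duplicates, as a log2 fold change.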

[2] = compound: Cc1cc(Nc2cc(N3CCN(C)CC3)nc(Sc3ccc(NC(=O)C4CC4)cc3)n2)n[nH]1 [tozasertib]
Procedure, shortened: as §1

[3] = compound: Cn1cncc1[C@@](N)(c1ccc(Cl)cc1)c1ccc2c(c1)c(-c1cccc(Cl)c1)cc(=O)n2C [tipifarnib]
Procedure, shortened: as §1

[4] = compound: C[C@@H](Oc1cc(-c2cnn(C3CCNCC3)c2)cnc1N)c1c(Cl)ccc(F)c1Cl [crizotinib]
Procedure, shortened: as §1

[5] = compound: Cc1ccc(-n2nc(C(C)(C)C)cc2NC(=O)Nc2ccc(OCCN3CCOCC3)c3ccccc23)cc1 [doramapimod]
Procedure, shortened: as §1

[6] = compound: Cc1ccc(C(=O)N(CCCN)[C@@H](c2nc3cc(Cl)ccc3c(=O)n2Cc2ccccc2)C(C)C)cc1 [ispinesib]
Procedure, shortened: as §1

[7] = compound: Cn1cc(-c2ccc3nnc(C(F)(F)c4ccc5ncccc5c4)n3n2)cn1
Procedure, shortened: as §1

[8] = compound: C[C@H](C1=CC=C(C=C1)C(=O)NC2=C3C=CNC3=NC=C2)N
Procedure, shortened: as §1

[9] = compound: C[C@H](Nc1ncnc2nc[nH]c12)c1cc2cccc(Cl)c2c(=O)n1-c1ccccc1 [duvelisib]
Procedure, shortened: as §1

[10] = compound: Cc1cc(Nc2cc(CN3CCOCC3)c3nc(C)c(Cc4ccc(Cl)cc4F)n3n2)n[nH]1 [gandotinib]
Procedure, shortened: as §1

[11] = compound: Cc1cc(SCc2sc(-c3ccc(C(F)(F)F)cc3)nc2C)ccc1OCC(=O)O
Procedure, shortened: as §1

[12] = compound: Cc1ccc(NC(=O)c2ccc(CN3CC[C@H](N(C)C)C3)c(C(F)(F)F)c2)cc1Nc1nccc(-c2cncnc2)n1 [bafetinib]
Procedure, shortened: as §1

[13] = compound: Cc1cccc(CC(=O)N2CCc3c2ccc(-c2cn(C)c4ncnc(N)c24)c3F)n1
Procedure, shortened: as §1

[14] = compound: Cc1cn(-c2cc(NC(=O)c3ccc(C)c(Nc4nccc(-c5cccnc5)n4)c3)cc(C(F)(F)F)c2)cn1 [nilotinib]
Procedure, shortened: as §1

[15] = compound: Cc1nc(Nc2n[nH]c3c2CN(C(=O)N[C@H](CN(C)C)c2ccccc2)C3(C)C)c2sccc2n1
Procedure, shortened: as §1

[16] = compound: Cc1nc(Nc2ncc(C(=O)Nc3c(C)cccc3Cl)s2)cc(N2CCN(CCO)CC2)n1 [dasatinib]
Procedure, shortened: as §1

[17] = compound: Cc1ncc(-c2ccnc(Nc3ccc(S(C)(=O)=O)cc3)n2)n1C(C)C
Procedure, shortened: as §1

[18] = compound: Cn1cc(-c2ccc3c(c2)CCN3C(=O)Cc2cccc(C(F)(F)F)c2)c2c(N)ncnc21
Procedure, shortened: as §1

[19] = compound: FC(F)(F)c1ccc(/C=C/c2nc(COc3ccc(CCCCn4ccnn4)cc3)co2)cc1 [mubritinib]
Procedure, shortened: as §1

[20] = compound: CS(=O)(=O)c1ccc(-c2cnc(N)c(C(=O)Nc3ccccc3)n2)cc1
Procedure, shortened: as §1

Measured: log2 fold change

C5orf30 (UniProt Q96GV9)
Sequence of UniProt Q96GV9 (Q96GV9 whole entry, looked up): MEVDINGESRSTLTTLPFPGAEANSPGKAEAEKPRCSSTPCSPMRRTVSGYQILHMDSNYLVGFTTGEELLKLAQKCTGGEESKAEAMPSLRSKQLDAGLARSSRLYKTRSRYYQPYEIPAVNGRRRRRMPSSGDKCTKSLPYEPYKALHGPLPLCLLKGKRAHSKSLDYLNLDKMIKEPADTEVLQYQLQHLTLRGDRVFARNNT
inactive: [1] 0.352 | [2] -0.24 | [3] 0.152

CARD9 (UniProt Q9H257)
Sequence of UniProt Q9H257 (Q9H257 whole entry, looked up): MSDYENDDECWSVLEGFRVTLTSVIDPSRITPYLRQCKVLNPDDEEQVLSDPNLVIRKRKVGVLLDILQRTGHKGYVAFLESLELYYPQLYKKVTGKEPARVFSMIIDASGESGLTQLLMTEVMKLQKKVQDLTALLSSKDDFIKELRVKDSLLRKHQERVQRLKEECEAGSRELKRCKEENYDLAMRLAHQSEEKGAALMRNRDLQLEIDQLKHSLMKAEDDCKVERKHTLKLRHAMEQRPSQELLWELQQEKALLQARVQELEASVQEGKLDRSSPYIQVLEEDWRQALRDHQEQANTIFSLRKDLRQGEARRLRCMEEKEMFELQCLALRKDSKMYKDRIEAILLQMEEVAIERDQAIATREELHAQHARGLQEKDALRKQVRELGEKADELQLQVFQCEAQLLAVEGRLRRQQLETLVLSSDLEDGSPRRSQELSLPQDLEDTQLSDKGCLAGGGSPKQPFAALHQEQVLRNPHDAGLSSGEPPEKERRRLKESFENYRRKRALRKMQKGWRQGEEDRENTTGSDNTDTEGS
inactive: [4] -0.023 | [5] 0.135 | [6] -0.398 | [7] 0.085

CNOT4 isoform 9 (UniProt O95628)
Sequence of UniProt O95628 (O95628 whole entry, looked up): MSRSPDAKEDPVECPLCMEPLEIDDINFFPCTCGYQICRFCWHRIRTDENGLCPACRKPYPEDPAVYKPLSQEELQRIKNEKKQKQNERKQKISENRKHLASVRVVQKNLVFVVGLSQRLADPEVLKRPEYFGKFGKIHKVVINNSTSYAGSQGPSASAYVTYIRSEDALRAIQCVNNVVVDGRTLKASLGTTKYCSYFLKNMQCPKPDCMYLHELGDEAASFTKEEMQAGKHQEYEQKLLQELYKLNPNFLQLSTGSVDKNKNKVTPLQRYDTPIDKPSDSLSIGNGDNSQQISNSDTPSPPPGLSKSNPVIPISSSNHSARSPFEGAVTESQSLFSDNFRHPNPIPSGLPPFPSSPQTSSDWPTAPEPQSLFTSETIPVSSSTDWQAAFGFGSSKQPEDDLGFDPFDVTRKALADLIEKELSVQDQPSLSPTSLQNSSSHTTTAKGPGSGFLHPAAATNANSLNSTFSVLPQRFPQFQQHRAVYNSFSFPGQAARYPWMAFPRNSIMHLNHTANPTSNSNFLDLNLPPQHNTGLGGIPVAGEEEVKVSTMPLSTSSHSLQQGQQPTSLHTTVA
inactive: [4] -0.094 | [9] -0.076 | [10] -0.059 | [2] -0.028 | [11] -0.086 | [5] 0.274 | [6] -0.102 | [12] 0.081 | [13] 0.067 | [14] 0.094 | [15] -0.172 | [16] 0.074 | [17] 0 | [18] 0.096 | [7] 0.036 | [3] -0.019 | [19] 0.055
active: [8] 0.484

CEMIP2 (UniProt Q9UHN6)
inactive: [4] 0.075 | [1] 0.023 | [8] 0.03 | [9] 0.037 | [10] -0.129 | [2] 0 | [11] -0.136 | [5] -0.144 | [6] -0.148 | [12] -0.018 | [13] 0.002 | [14] 0.069 | [15] 0.083 | [16] -0.044 | [17] 0.031 | [18] 0.03 | [7] 0.179 | [3] 0.033 | [19] -0.024

CASK (UniProt O14936)
inactive: [9] 0.049 | [11] -0.039 | [5] 0.034 | [16] 0.096

CSNK1A1 isoform 3 (UniProt P48729)
inactive: [12] 0.224 | [3] 0.165 | [19] 0.055

CDC25B isoform 4 (UniProt P30305)
Sequence of UniProt P30305 (P30305 whole entry, looked up): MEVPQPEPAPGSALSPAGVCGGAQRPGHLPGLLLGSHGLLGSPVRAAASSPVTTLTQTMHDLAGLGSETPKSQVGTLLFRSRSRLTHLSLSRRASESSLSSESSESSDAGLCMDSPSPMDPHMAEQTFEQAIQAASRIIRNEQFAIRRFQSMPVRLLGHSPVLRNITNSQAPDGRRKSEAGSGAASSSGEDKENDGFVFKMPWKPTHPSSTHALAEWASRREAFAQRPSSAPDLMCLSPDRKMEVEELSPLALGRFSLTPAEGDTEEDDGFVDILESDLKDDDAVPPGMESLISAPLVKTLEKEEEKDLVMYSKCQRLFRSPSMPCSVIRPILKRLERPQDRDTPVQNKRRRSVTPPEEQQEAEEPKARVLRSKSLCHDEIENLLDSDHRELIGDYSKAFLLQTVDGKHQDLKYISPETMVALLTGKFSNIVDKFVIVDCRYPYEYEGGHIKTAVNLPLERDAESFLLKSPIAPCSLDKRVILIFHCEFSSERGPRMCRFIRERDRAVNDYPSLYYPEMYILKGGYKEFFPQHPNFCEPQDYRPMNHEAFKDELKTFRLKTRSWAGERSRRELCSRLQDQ
active: [14] -0.513
inactive: [20] -0.104 | [1] -0.216 | [8] -0.057 | [10] 0.122 | [5] 0.132 | [6] 0.019 | [12] 0.081 | [13] -0.022 | [15] -0.051 | [17] -0.206 | [18] 0.095 | [7] -0.03 | [3] 0.022 | [19] 0.074

COMMD3-BMI1 (UniProt R4GMX3)
inactive: [20] 0.074 | [1] -0.031 | [8] 0.019 | [10] -0.011 | [2] -0.048 | [13] -0.032 | [14] -0.109 | [15] -0.02 | [17] 0.046 | [18] 0.141 | [3] 0.435

CRTC3 (UniProt Q6UUV7)
inactive: [20] -0.004 | [1] 0.177 | [8] 0.071 | [2] -0.121 | [6] 0.129 | [12] -0.018 | [18] -0.002 | [7] -0.019 | [3] -0.302 | [19] -0.168

CCNT2 (UniProt O60583)
Sequence of UniProt O60583 (O60583 whole entry, looked up): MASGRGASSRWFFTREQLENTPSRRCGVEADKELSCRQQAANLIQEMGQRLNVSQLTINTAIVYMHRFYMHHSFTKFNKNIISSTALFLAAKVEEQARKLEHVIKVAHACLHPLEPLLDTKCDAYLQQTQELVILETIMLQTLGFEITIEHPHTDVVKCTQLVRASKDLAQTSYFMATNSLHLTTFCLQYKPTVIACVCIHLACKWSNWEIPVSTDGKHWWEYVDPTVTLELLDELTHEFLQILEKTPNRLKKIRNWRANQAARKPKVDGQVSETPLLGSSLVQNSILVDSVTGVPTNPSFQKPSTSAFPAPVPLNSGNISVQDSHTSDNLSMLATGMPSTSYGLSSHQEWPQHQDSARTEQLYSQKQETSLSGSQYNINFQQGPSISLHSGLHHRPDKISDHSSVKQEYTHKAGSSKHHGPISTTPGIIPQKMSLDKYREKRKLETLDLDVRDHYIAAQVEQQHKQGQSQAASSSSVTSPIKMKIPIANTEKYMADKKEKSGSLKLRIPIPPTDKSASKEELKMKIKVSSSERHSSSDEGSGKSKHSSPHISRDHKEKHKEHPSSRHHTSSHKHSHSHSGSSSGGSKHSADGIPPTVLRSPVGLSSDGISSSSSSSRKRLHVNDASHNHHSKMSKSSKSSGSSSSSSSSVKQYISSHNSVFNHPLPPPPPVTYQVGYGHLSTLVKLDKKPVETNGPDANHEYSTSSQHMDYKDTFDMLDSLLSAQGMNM
inactive: [20] -0.226 | [1] -0.148 | [9] -0.107 | [10] -0.065 | [2] -0.291 | [11] 0.047 | [6] -0.147 | [13] -0.117 | [14] 0.105 | [15] -0.161 | [16] -0.02 | [17] -0.462 | [7] -0.219 | [3] 0.08 | [19] -0.209

CCND3 (UniProt P30281)
Sequence of UniProt P30281 (P30281 whole entry, looked up): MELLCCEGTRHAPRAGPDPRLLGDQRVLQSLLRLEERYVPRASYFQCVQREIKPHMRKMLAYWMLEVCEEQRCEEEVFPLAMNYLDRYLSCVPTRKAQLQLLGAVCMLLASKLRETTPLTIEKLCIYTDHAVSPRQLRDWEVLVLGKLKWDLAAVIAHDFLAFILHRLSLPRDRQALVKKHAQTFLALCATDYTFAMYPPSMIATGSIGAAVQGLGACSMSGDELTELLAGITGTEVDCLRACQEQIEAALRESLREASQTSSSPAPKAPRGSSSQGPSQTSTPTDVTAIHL
inactive: [1] -0.271 | [8] 0.096 | [9] 0.014 | [10] -0.027 | [2] -0.058 | [11] 0.058 | [6] -0.116 | [12] 0.07 | [13] -0.016 | [16] -0.08 | [18] 0.04 | [7] 0.092 | [3] 0.026 | [19] 0.024

CLN3 (UniProt Q13286)
Sequence of UniProt Q13286 (Q13286 whole entry, looked up): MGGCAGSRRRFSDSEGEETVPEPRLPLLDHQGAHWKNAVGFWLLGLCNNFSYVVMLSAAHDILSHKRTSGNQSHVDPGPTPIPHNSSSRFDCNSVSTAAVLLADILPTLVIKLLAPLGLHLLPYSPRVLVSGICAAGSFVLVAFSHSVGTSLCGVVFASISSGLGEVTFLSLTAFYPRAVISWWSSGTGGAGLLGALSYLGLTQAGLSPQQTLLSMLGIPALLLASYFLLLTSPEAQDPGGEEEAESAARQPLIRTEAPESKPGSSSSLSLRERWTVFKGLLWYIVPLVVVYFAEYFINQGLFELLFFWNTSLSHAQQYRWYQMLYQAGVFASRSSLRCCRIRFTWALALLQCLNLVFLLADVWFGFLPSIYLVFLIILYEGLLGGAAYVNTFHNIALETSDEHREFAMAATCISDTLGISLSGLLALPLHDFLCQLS
inactive: [4] -0.327 | [1] 0.066 | [8] 0.071 | [9] 0.096 | [2] -0.006 | [11] -0.085 | [5] -0.047 | [6] -0.307 | [12] -0.099 | [14] -0.016 | [15] 0.002 | [16] 0.064 | [17] -0.02 | [18] -0.049 | [7] 0.028 | [3] 0.1 | [19] 0.09

CREB3L2 (UniProt Q70SY1)
Sequence of UniProt Q70SY1 (Q70SY1 whole entry, looked up): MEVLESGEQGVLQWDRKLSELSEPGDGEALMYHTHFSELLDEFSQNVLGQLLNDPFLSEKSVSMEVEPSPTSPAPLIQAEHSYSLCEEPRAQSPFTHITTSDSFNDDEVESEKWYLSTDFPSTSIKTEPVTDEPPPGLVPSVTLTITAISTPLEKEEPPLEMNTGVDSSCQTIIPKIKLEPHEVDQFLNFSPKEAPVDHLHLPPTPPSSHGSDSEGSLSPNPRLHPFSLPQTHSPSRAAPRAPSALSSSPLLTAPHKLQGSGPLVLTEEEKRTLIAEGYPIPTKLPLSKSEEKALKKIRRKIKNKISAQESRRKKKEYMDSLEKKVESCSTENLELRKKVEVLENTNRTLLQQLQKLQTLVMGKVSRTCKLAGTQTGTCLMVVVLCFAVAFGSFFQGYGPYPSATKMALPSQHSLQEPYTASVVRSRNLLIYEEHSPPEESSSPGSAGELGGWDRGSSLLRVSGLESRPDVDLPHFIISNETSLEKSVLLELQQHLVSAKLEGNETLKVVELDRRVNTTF
inactive: [4] 0.098 | [1] -0.076 | [8] -0.26 | [2] -0.132 | [5] 0.128 | [6] -0.342 | [12] 0.01 | [14] 0.091 | [15] -0.009 | [17] -0.119 | [18] 0.039 | [7] -0.024 | [19] 0.13

CFAP47 (UniProt Q6ZTR5)
inactive: [1] 0.099 | [9] -0.027 | [11] -0.302 | [12] 0.034 | [16] -0.117 | [3] 0.047

CCDC187, A0A1W2PQX5
inactive: [1] -0.042 | [10] -0.352 | [6] 0.274 | [13] -0.106 | [14] 0.318 | [15] 0.027 | [17] 0.104 | [7] -0.056

CD68 (UniProt P34810)
inactive: [20] -0.016 | [12] -0.091 | [19] -0.003

CCNDBP1 (UniProt O95273)
Sequence of UniProt O95273 (O95273 whole entry, looked up): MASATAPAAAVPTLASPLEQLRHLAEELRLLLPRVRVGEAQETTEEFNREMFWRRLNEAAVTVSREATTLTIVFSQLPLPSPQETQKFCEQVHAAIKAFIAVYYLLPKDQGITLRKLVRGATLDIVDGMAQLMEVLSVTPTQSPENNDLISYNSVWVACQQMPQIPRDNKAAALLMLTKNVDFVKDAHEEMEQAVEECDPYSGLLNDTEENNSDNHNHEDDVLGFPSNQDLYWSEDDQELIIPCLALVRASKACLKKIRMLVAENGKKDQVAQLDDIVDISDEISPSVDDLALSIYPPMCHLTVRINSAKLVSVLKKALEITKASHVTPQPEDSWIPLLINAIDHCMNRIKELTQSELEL
inactive: [20] 0.016 | [8] 0.06 | [9] 0.016 | [10] -0.066 | [2] 0.1 | [11] 0.043 | [6] -0.029 | [12] 0.059 | [13] -0.017 | [14] -0.19 | [15] 0.028 | [16] 0.023 | [17] 0.21 | [18] -0.055 | [7] -0.197 | [19] -0.045

CKS2 (UniProt P33552)
Sequence of UniProt P33552 (P33552 whole entry, looked up): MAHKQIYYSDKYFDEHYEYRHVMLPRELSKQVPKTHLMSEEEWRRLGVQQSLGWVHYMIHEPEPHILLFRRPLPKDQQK
inactive: [9] 0.01 | [10] -0.272 | [2] -0.094 | [11] -0.038 | [12] -0.021 | [13] 0.048 | [14] -0.008 | [15] -0.188 | [16] 0.096 | [17] -0.222 | [3] -0.047 | [19] 0.325

CPNE5 (UniProt Q9HCH3)
Sequence of UniProt Q9HCH3 (Q9HCH3 whole entry, looked up): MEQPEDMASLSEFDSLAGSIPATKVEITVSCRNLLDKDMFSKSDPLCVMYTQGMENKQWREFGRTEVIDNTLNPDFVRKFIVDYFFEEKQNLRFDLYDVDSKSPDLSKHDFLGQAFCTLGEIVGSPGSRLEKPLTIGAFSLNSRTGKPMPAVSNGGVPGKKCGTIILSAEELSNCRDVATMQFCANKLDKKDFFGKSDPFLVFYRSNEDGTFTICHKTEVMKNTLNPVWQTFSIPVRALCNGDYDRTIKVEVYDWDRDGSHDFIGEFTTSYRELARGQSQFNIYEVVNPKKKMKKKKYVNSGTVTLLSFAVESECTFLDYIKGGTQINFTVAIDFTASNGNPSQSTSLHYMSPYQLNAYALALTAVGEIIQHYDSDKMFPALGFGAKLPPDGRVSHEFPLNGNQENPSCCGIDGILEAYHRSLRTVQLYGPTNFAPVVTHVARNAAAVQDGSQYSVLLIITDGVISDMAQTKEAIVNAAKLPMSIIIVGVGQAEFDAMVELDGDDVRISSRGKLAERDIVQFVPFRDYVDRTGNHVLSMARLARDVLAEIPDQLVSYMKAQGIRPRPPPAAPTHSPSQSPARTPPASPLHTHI
inactive: [8] 0.148 | [2] 0.374 | [18] -0.077

Reference: the supplement of paper PMC10849652
